# Test results taken from PubChem BioAssay (EPA / NIEHS).
# Results filed as inconclusive are left out. Calls of active or inactive are those of the source. How the source made its calls, unless noted: active means hit-call score of the fitted dose curve at least 0.9, where 1 is the maximum; inconclusive means response in the unintended direction; inactive means score below 0.9.
# Molecular target: Nucleoli Translocation, AR (gene 367) (UniProt P10275)
# Assay: UPITT_HCI_U2OS_AR_TIF2_Nucleoli_Antagonist: University of Pittsburgh U2OS Androgen Receptor-Transcriptional Intermediary Factor 2 (AR-TIF2) Antagonism High Content Imaging Assay for Nucleoli Translocation (AID 2283997)
# Method in brief: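 An antagonist-mode imaging screen: engineered U2OS (AR-RFP, TIF2-GFP) exposed to 20 uM compound, 0.2% DMSO. Activity reflects nucleolar red fluorescence change relative to DHT baseline.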
# Sequence of Nucleoli Translocation, AR (gene 367) (P10275 whole entry, looked up): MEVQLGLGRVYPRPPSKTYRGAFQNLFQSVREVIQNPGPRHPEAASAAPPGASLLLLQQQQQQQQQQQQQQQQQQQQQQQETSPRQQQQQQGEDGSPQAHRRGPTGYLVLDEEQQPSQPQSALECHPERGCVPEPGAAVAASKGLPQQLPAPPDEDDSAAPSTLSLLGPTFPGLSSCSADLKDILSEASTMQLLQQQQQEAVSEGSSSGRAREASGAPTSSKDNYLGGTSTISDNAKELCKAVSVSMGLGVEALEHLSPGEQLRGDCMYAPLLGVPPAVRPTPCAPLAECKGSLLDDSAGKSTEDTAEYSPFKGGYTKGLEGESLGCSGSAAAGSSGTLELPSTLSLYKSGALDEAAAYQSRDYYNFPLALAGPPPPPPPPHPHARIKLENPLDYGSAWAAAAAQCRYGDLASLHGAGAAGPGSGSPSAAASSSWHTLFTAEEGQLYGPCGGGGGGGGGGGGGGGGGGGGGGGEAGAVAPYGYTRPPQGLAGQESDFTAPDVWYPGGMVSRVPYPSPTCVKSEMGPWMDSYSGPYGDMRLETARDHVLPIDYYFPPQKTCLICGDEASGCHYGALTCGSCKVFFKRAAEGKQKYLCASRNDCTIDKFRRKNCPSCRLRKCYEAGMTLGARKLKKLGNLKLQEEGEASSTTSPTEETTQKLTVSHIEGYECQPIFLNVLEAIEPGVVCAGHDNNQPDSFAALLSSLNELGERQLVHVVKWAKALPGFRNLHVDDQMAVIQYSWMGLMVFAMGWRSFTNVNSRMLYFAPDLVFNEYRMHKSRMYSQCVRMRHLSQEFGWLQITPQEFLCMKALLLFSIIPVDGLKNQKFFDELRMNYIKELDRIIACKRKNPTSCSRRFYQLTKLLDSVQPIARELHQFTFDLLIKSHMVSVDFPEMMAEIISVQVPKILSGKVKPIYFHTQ
row,SMILES,outcome
1,CN(C)N,inactive
2,Cc1ccc(C)c2ccccc12,inactive
3,c1ccc2c(c1)CCCC2,inactive

# Molecular target: Ratio of Nucleoli Translocation and Cytoplasm, AR (gene 367) (UniProt P10275)
# Assay: UPITT_HCI_U2OS_AR_TIF2_Nucleoli_Cytoplasm_Ratio_Agonist: University of Pittsburgh U2OS Androgen Receptor-Transcriptional Intermediary Factor 2 (AR-TIF2) Agonism High Content Imaging Assay for Ratio of Nucleoli Translocation and Cytoplasm (AID 2284000);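 further: hits raise the red nucleolar to cytoplasm ratio above vehicle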
# Method in brief: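 Primary screen at 20 uM final (0.2% DMSO), then triplicate confirmation and dose-response from 0.195 to 50 uM final (0.5% DMSO). Cells: U2OS with AR-RFP and TIF2-GFP. Endpoint is the nucleoli/cytoplasm red-fluorescence ratio, gain-of-signal vs DMSO.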
# Sequence of Ratio of Nucleoli Translocation and Cytoplasm, AR (gene 367) (P10275 whole entry, looked up): as above
row,SMILES,outcome
1,CN(C)N,inactive
2,Cc1ccc(C)c2ccccc12,inactive
3,c1ccc2c(c1)CCCC2,inactive

# Tested on: not listed separately
# Assay: CCTE_Harrill_HTTr_Viability_MCF7: CCTE's 6-hour Cell Viability Assessment for the High-Throughput Transcriptomics (HTTr) Platform, in MCF-7 cells cultured in DMEM + 10% fetal bovine serum, Harrill Lab (AID 2284010; active means hit-call score of the fitted dose curve at least 0.9, where 1 is the maximum; inactive means score below 0.9)
# Method in brief: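 Eight-point concentration series, six-hour exposure. Propidium iodide exclusion imaged to assess membrane integrity as a cytotoxicity readout; bidirectional fitting was done with DMSO as negative control and activity baseline.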
row,SMILES,outcome
1,O=C(NC(=O)c1c(F)cccc1F)Nc1ccc(Oc2ccc(C(F)(F)F)cc2Cl)cc1F,inactive
2,CN(C)N,inactive
3,Nc1ccc(Cl)c(Cl)c1,inactive
4,O=[N+]([O-])c1ccc(Cl)cc1,inactive
5,c1cc(OCC2CO2)ccc1Cc1ccc(OCC2CO2)cc1 (stereo unspecified),inactive
6,COc1ncc(F)c2nc(S(=O)(=O)Nc3c(F)cccc3F)nn12,inactive

# Tested on: not listed separately
# Assay: CCTE_Harrill_HTTr_Apoptosis_MCF7: CCTE's 6-hour Apoptosis Assessment for the High-Throughput Transcriptomics (HTTr) Platform, in MCF-7 cells cultured in DMEM + 10% fetal bovine serum, Harrill Lab (AID 2284011; active means hit-call score of the fitted dose curve at least 0.9, where 1 is the maximum; inactive means score below 0.9)
# Method in brief: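 High-content imaging of CellEvent Caspase 3/7 Green signal follows a six-hour exposure, with eight concentrations per chemical. MCF-7 cells grown in DMEM plus 10% fetal bovine serum; activity fitted in both directions against DMSO.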
row,SMILES,outcome
1,O=C(NC(=O)c1c(F)cccc1F)Nc1ccc(Oc2ccc(C(F)(F)F)cc2Cl)cc1F,inactive
2,CC(=O)C=Cc1ccccc1,inactive
3,CC(C)CCCCCCCOC(=O)c1ccccc1C(=O)OCCCCCCCC(C)C,inactive
4,O=[N+]([O-])c1ccc(Cl)cc1,inactive
5,CC(=O)c1cc2c(cc1C)C(C)(C)C(C)CC2(C)C (stereo unspecified),inactive
6,c1cc(OCC2CO2)ccc1Cc1ccc(OCC2CO2)cc1 (stereo unspecified),inactive
7,[Cl][Sb]([Cl])[Cl],inactive
8,COc1ncc(F)c2nc(S(=O)(=O)Nc3c(F)cccc3F)nn12,inactive
9,C[C@]12CC[C@H]3[C@@H](CC[C@@]45O[C@@H]4C(O)=C(C#N)C[C@]35C)[C@@H]1CC[C@@H]2O,inactive

# Tested on: not listed separately
# Assay: CCTE_Harrill_HTTr_CellCount_MCF7: CCTE's Cell Proliferation Assessment for the High-Throughput Transcriptomics (HTTr) Platform, Harrill Lab (AID 2284012);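 further: count of Hoechst-stained nuclei per well by high-content imaging in MCF-7 cells; cells exposed to compound for six hours; intended direction is loss of nuclei count meaning fewer cells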
# Method in brief: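 For this full-screen endpoint, MCF-7 cultures received eight compound dilutions for six hours. Well nuclei counts from Hoechst imaging were analyzed relative to DMSO.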
row,SMILES,outcome
1,CC(=O)C=Cc1ccccc1,inactive
2,CC(C)CCCCCCCOC(=O)c1ccccc1C(=O)OCCCCCCCC(C)C,inactive
3,CN(C)N,inactive
4,Nc1ccc(Cl)c(Cl)c1,inactive
5,CC(=O)c1cc2c(cc1C)C(C)(C)C(C)CC2(C)C (stereo unspecified),inactive
6,c1cc(OCC2CO2)ccc1Cc1ccc(OCC2CO2)cc1 (stereo unspecified),inactive
7,[Cl][Sb]([Cl])[Cl],inactive
8,COc1ncc(F)c2nc(S(=O)(=O)Nc3c(F)cccc3F)nn12,inactive
9,CC(C)[C@@H](C(=O)O[C@@H](C#N)c1cccc(Oc2ccccc2)c1)c1ccc(Cl)cc1,inactive
10,C[C@]12CC[C@H]3[C@@H](CC[C@@]45O[C@@H]4C(O)=C(C#N)C[C@]35C)[C@@H]1CC[C@@H]2O,inactive

# Tested on: not listed separately
# Assay: CCTE_Deisenroth_AIME_384WELL_CTox_Active: Cytotoxicity Assessment (CTOX) in CCTE's 384-well Estrogen Receptor Transactivation Assay with AIME metabolic competence (metabolism positive), Deisenroth Lab (AID 2284037);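 further: chemicals first conditioned 2 h by alginate-bound induced rat liver S9 before cells; activity means signal loss indicating cell death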
# Method in brief: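 VM7Luc4E2 breast cells received medium pre-incubated 2 h with chemical over alginate microspheres holding induced male Sprague Dawley rat liver S9; viability read 24 h later by protease-substrate fluorescence. Loss of signal, bidirectional fit, 0.002–200 uM.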
row,SMILES,outcome
1,O=C(NC(=O)c1c(F)cccc1F)Nc1ccc(Oc2ccc(C(F)(F)F)cc2Cl)cc1F,inactive
2,Nc1ccc(Cl)c(Cl)c1,inactive
3,O=[N+]([O-])c1ccc(Cl)cc1,inactive
4,Cc1ccc(C)c2ccccc12,inactive
5,CCCCCCCCCCCCCCCC[N+](C)(C)C,inactive
